# The source made the active and inactive calls. How the source made its calls: active means hit-call score of the fitted dose curve at least 0.9, where 1 is the maximum; inactive means score below 0.9.
# Tests used:
# [1] = ATG_E_Box_CIS: Attagene CIS-FACTORIAL HepG2 Assay for human Enhancer Box (E-box) (AID 2282936); details: HepG2 E-box cis-reporter transcription, actives raise or lower the signal
# Outline: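 Endogenous transcription factor activity was sensed in human HepG2 liver cells through transfected cis-promoter reporter units. After 24 h of dosing, total RNA was reverse-transcribed and reporter cDNA resolved by capillary electrophoresis.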
# [2] = ATG_M_61_CIS: Attagene CIS-FACTORIAL HepG2 Assay for M61 Transcription Factor (Internal Marker) (AID 2282937); details: HepG2 Attagene CIS-FACTORIAL M61 internal marker reporter; actives raise or lower the signal
# Outline: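 Cells were transfected with reporter units under cis-regulatory promoters, treated with chemicals for 24 h, then lysed for RNA. Reporter transcripts were quantified by RT-PCR and capillary electrophoresis, and activity was fitted bidirectionally against DMSO.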
# [3] = ATG_EGR_CIS: Attagene CIS-FACTORIAL HepG2 Assay for human Early Growth Response 1 (EGR1) (AID 2282938); details: HepG2 Attagene CIS-FACTORIAL EGR reporter mRNA; actives raise or lower the signal
# Outline: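 Endogenous TF activity in HepG2 liver cells was gauged through cis-promoter reporter constructs transiently transfected. After 24 h dosing, reporter mRNA was quantified by RT-PCR and capillary electrophoresis, and curves fitted in both directions versus DMSO.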
# [4] = ATG_M_19_CIS: Attagene CIS-FACTORIAL HepG2 Assay for M19 Transcription Factor (Internal Marker) (AID 2282939); details: HepG2 Attagene CIS-FACTORIAL M19 internal marker reporter; actives raise or lower the signal
# Outline: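 Background-control endpoint from a multiplexed HepG2 reporter panel. Cells carrying cis-regulated reporter constructs are treated 24 h, then reporter transcripts are amplified, fluorescently labelled and sized by capillary electrophoresis. DMSO defines baseline.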
# [5] = ATG_ERE_CIS: Attagene CIS-FACTORIAL HepG2 Assay for Estrogen Response Element (ERE) (AID 2282940); details: HepG2 ERE cis-reporter, Attagene RNA transcript; actives raise or lower the signal
# Outline: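 Cells used were human hepatoma HepG2, transfected with multiple reporter transcription units under cis-regulatory promoters. Reporter mRNA, read 24 h post-dosing via fluorescent RT-PCR products on capillary electrophoresis, was fitted bidirectionally relative to DMSO.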
# [6] = ATG_Ets_CIS: Attagene CIS-FACTORIAL HepG2 Assay for human Erythroblast Transformation Specific (ETS) (AID 2282941); details: HepG2 ETS cis-reporter transcription, actives raise or lower the signal
# Outline: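 Cis-regulated reporter mRNA induction in HepG2 (transient transfection), 24 h exposure, RT-PCR plus capillary electrophoresis detection; DMSO serves as negative control and baseline.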
# [7] = ATG_FoxO_CIS: Attagene CIS-FACTORIAL HepG2 Assay for human Forkhead box O (FoxO) (AID 2282943); details: HepG2 Attagene cis-reporter, FoxO element, mRNA; actives raise or lower the signal
# Outline: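 Values reflect reporter mRNA induction or loss in HepG2 cells 24 h post-dosing, fitted bidirectionally with DMSO as negative control and baseline. Detection used RT-PCR and fluorescence capillary electrophoresis.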
# [8] = ATG_GATA_CIS: Attagene CIS-FACTORIAL HepG2 Assay for human GATA Binding Protein (AID 2282944); details: HepG2 GATA cis-element reporter, Attagene multiplex mRNA; actives raise or lower the signal
# Outline: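 Endogenous transcription factor activity was captured through cis-promoter-driven reporters in transfected HepG2 cells. After 24 h exposure, reporter transcripts were quantified by RT-PCR with fluorescent capillary electrophoresis, and responses fitted both directions against DMSO.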
# [9] = ATG_GLI_CIS: Attagene CIS-FACTORIAL HepG2 Assay for human Zinc Finger Protein GLI1 (AID 2282945); details: HepG2, Attagene cis-factorial reporter mRNA, GLI element; actives raise or lower the signal
# Outline: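 HepG2 cells transiently transfected with cis-promoter multiplexed reporter units report endogenous transcription factor activity. After 24 h chemical exposure, reporter mRNA was quantified by RT-PCR, 6-FAM labelling, HpaI digestion and capillary electrophoresis, with bidirectional fitting against DMSO.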
# [10] = target: Hepatocyte nuclear factor 3-beta (Homo sapiens) (UniProt Q9Y261); assay: ATG_FoxA2_CIS: Attagene CIS-FACTORIAL HepG2 Assay for human Forkhead box A2 (FOXA2) (AID 2282942); details: HepG2 cis-reporter transcription factor activity, 24 h; actives raise or lower the signal
# Hepatocyte nuclear factor 3-beta (Homo sapiens), sequence (Q9Y261 whole entry, looked up): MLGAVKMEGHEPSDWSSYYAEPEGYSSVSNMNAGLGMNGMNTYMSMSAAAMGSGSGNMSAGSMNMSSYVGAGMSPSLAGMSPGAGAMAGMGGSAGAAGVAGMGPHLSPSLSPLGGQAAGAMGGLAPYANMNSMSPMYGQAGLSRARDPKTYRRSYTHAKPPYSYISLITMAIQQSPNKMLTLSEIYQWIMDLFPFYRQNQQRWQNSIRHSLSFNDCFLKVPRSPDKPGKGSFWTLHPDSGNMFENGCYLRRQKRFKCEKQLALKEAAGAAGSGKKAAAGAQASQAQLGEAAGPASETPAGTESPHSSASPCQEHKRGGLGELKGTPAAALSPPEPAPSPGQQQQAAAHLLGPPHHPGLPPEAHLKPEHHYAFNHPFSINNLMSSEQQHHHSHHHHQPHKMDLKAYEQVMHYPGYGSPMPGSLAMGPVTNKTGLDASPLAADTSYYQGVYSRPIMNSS
# Outline: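 Endogenous transcription factor activity was read in HepG2 cells carrying transiently transfected cis-promoter reporter units. After 24 h dosing, reporter mRNA was quantified by RT-PCR and capillary electrophoresis, and values fitted bidirectionally versus DMSO.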
SMILES,outcome [1],outcome [2],outcome [3],outcome [4],outcome [5],outcome [6],outcome [7],outcome [8],outcome [9],outcome [10],AC50 [1],AC50 [3],AC50 [5],AC50 [7],AC50 [10],AC50 [9]
OCCCS,inactive,inactive,inactive,inactive,inactive,inactive,inactive,inactive,inactive,,,,,,,
O=C1CCCC(=O)O1,inactive,inactive,inactive,inactive,inactive,inactive,inactive,,inactive,inactive,,,,,,
COC(=O)c1sccc1S(N)(=O)=O,inactive,inactive,inactive,inactive,,inactive,inactive,inactive,inactive,inactive,,,,,,
CCCCC(CC)COCC1CO1 (configuration not stated),inactive,inactive,inactive,inactive,,inactive,inactive,inactive,inactive,inactive,,,,,,
CC(=O)CC(N)=O,inactive,inactive,inactive,inactive,,inactive,inactive,inactive,inactive,inactive,,,,,,
O=C(Oc1ccccc1)c1ccc2ccccc2c1O,,inactive,,inactive,,inactive,inactive,,inactive,,37.2 µM (active),48.7 µM (active),31.2 µM (active),,,
CC(C)COC(=O)C=Cc1ccccc1,inactive,inactive,inactive,inactive,inactive,inactive,inactive,,inactive,,,,,,,
C=CCOc1c(Br)cc(Br)cc1Br,inactive,inactive,inactive,inactive,,inactive,inactive,inactive,inactive,,,,27.7 µM (active),,,
Cc1ccc2oc(=O)ccc2c1,inactive,inactive,inactive,inactive,,inactive,inactive,inactive,inactive,inactive,,,,,,
NC(=O)OCC(COC(N)=O)c1ccccc1,inactive,inactive,inactive,inactive,,inactive,inactive,,inactive,inactive,,,,,,
CCCCC/C=C\CCC=O,inactive,inactive,inactive,inactive,,inactive,inactive,inactive,inactive,inactive,,,,,,
CC1=NC(C)OC1C (configuration not stated),inactive,inactive,inactive,inactive,inactive,inactive,inactive,inactive,inactive,,,,,,,
CCCCCCCC(C)=O,inactive,inactive,inactive,inactive,,inactive,inactive,inactive,,inactive,,,,,,
Cc1cc(O)c(Cl)c(C)c1Cl,inactive,inactive,inactive,inactive,,inactive,inactive,inactive,inactive,inactive,,,,,,
NC(=O)C1CO1 (configuration not stated),inactive,inactive,inactive,inactive,,inactive,inactive,inactive,inactive,inactive,,,,,,
CC1(C)S[C@@H]2[C@H](NC(=O)COc3ccccc3)C(=O)N2[C@H]1C(=O)O,inactive,inactive,inactive,inactive,,inactive,inactive,inactive,inactive,inactive,,,,,,
Nc1ccc(Cl)cc1Cl,inactive,inactive,inactive,inactive,,inactive,inactive,inactive,inactive,inactive,,,,,,
CC(=O)OCC(=O)[C@@]12N=C(C)O[C@@H]1C[C@H]1[C@@H]3CCC4=CC(=O)C=C[C@]4(C)[C@H]3[C@@H](O)C[C@@]12C,inactive,inactive,inactive,inactive,,inactive,inactive,inactive,,inactive,,,,,,
CC(C)(C)C(=O)CCc1ccc(Cl)cc1,inactive,inactive,inactive,inactive,,inactive,inactive,,inactive,,,,30.2 µM (active),,,
CC(C)C(=O)C(C)C,inactive,inactive,,inactive,,inactive,,inactive,,inactive,,59.4 µM (active),,65.6 µM (active),,
S=C(NC1CCCCC1)NC1CCCCC1,inactive,inactive,inactive,inactive,,inactive,inactive,inactive,inactive,inactive,,,,,,
C=CC=CC=CCCCCC,inactive,inactive,inactive,inactive,inactive,inactive,inactive,,inactive,,,,,,,
O=C(O)Cc1c(Cl)ccc(Cl)c1Cl,inactive,inactive,inactive,inactive,inactive,inactive,inactive,inactive,inactive,,,,,,,
CCOC(=O)c1ccccc1C(=C1C=C(Br)C(=O)C(Br)=C1)c1cc(Br)c(O)c(Br)c1,,inactive,,inactive,,inactive,,inactive,,,108 µM (active),33.4 µM (active),,47.6 µM (active),43.6 µM (active),37.7 µM (active)
Cc1ccc(C2OC[C@@H]3OC(c4ccc(C)cc4)O[C@H]([C@H](O)CO)[C@@H]3O2)cc1 (some centres not stated),inactive,inactive,inactive,inactive,inactive,inactive,inactive,,inactive,,,,,,,
FC(F)(F)C(=NOCC1OCCO1)c1ccc(Cl)cc1,inactive,inactive,inactive,inactive,,inactive,inactive,inactive,,inactive,,,,,,
O=C(O)CC(C(=O)O)C(CC(=O)O)C(=O)O (configuration not stated),inactive,inactive,inactive,inactive,,inactive,inactive,inactive,inactive,inactive,,,,,,
CC=C1CC2C=CC1C2 (configuration not stated),inactive,inactive,inactive,inactive,,inactive,inactive,inactive,inactive,inactive,,,,,,
